# Molecular target: Calcium/calmodulin-dependent protein kinase type II subunit delta (Homo sapiens) (UniProt Q13557)
# Details: at 0.1 µM
# Calcium/calmodulin-dependent protein kinase type II subunit delta (Homo sapiens), sequence (Q13557 whole entry): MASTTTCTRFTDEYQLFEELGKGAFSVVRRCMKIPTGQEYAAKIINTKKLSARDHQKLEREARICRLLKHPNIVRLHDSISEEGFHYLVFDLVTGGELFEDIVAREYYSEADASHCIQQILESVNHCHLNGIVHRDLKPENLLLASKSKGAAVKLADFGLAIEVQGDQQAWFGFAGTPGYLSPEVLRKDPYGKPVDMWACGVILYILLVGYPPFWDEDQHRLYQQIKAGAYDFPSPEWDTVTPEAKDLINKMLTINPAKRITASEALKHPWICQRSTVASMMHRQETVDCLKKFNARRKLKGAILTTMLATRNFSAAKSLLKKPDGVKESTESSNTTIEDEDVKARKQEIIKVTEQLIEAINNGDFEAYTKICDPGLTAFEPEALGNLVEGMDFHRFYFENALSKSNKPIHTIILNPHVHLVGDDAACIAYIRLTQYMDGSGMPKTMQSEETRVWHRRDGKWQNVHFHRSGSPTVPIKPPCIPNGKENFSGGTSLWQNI
row,Structure (SMILES),inhibition
1,O=C(Nc1n[nH]c2cc(-c3ccccc3)ccc12)C1CC1,3.79%
2,Cc1ccc(C(=O)NC2CCC2)cc1-c1ccc(C(=O)NCC2CC2)cc1,1.89%
3,O=C(Nc1n[nH]c2cc(-c3cc(F)ccc3F)ccc12)C1CC1,3.1%
4,CNC(=O)c1cncc(/C=C/c2c(C)cccc2C)c1,1.04%
5,O=C(Nc1n[nH]c2nc(-c3ccc(O)cc3)c(Br)cc12)C1CC1,6.47%
6,NS(=O)(=O)c1ccc(N/N=C2\C(=O)Nc3ccc(-c4cnco4)cc32)cc1,2.48%
7,Fc1ccc(-c2ncn(CCCN3CCOCC3)c2-c2ccncc2)cc1,1.48%
8,C[C@@H](Oc1cc(-n2cnc3ccc(OCC4CCN(C)CC4)cc32)sc1C(N)=O)c1ccccc1Cl,9.02%
9,CCc1ccc(Oc2nccc(-c3c(-c4ccc(F)cc4)ncn3C3CCNCC3)n2)cc1,4.44%
10,COc1cccc(/C=N/Nc2ncnc3c2cnn3-c2cccc(OC)c2)c1,3.36%
11,COc1ccc2cc(-c3c(-c4ccncc4)nc(-c4ccc(S(C)(=O)=O)cc4C)n3C)ccc2c1,3.49%
12,CS(=O)(=O)CCNCc1ccc(-c2ccc3ncnc(Nc4ccc(OCc5ccccc5)c(Br)c4)c3c2)o1,2.65%
13,Fc1ccc(-c2ncn(C3CCNCC3)c2-c2ccnc(Oc3ccc(Oc4ccccc4)cc3)n2)cc1,3.93%
14,O=C1Nc2ccc(I)cc2C1=Cc1cc(Br)c(O)c(Br)c1,3.27%
15,COc1cc(Nc2ncc3c(C)nc(-c4cccc(Oc5ccccc5)c4)n3n2)cc(OC)c1OC,3.36%
16,CN1CCN(CCCNc2nc3ccc(Oc4ccc(NC(=O)Nc5cc(C(F)(F)F)ccc5F)cc4)cc3[nH]2)CC1,3.68%
17,COc1cc(Nc2ncc(-c3ccccc3)o2)cc(OC)c1OC,-2.56%

row,Structure (SMILES),inhibition
1,COc1ccc(C2=C(N3CCc4ccccc43)C(=O)NC2=O)cc1,4.35%
2,Cc1ccc(C(=O)NC(C)C)cc1-c1ccc(C(=O)NCC2CC2)cc1,-3.04%
3,NC(=O)c1cc(-c2ccc(F)cc2)cc(-c2ccncc2)c1N,1.36%
4,Clc1ccc(CNc2nccc(-c3cnn4ncccc34)n2)cc1,2.06%
5,O=C1Nc2ccccc2/C1=C/Nc1ccc(-n2cncn2)cc1,2.3%
6,Fc1ccc(-c2ncn(C3CCNCC3)c2-c2ccnc(Oc3ccc(F)c(F)c3)n2)cc1,1.91%
7,CN(c1ccc(NC(=O)Nc2c(Cl)cccc2Cl)cc1)c1ccnc(Nc2cccc(CS(C)(=O)=O)c2)n1,1.22%
8,NC(=O)Cc1ccccc1Oc1nccc(-c2c(-c3ccc(F)cc3)ncn2C2CCNCC2)n1,2.62%
9,CN(C)CCOc1ccc(-c2cc(-c3ccc4c(c3)CCC4=NO)c(-c3ccncc3)o2)cc1,-0.38%
10,CN(C)c1ccc2c(c1)/C(=C/Nc1ccc(S(N)(=O)=O)cc1)C(=O)N2,2.54%
11,COc1cc(C)c(N(C)C(=O)CN(C)C)cc1Nc1nc(Nc2cccc(F)c2C(N)=O)c2cc[nH]c2n1,3.09%
12,O=C(NCC1CC1)c1ccc(-c2cccc(C(=O)NC3CC3)c2)cc1,2.24%
13,COc1cc(N2CCN(C(C)C)CC2)ccc1Nc1nc(Nc2ccc(F)cc2C(=O)NC[C@@H](O)CO)c2cc[nH]c2n1,3.45%
14,NC(=O)c1ccc(Oc2nccc(-c3c(-c4ccc(F)cc4)ncn3C3CCNCC3)n2)cc1,4.24%
15,COc1cc2ncn(-c3cc(OCCc4ccccc4)c(C(N)=O)s3)c2cc1OC,2.83%
16,CCc1cccc(CC)c1/C=C/c1cncc(C(=O)NC)c1,2.92%
17,COc1ccc2cc(-c3c(-c4ccncc4)nc(-c4ccc([S+](C)[O-])cc4C)n3C)ccc2c1 (stereo not drawn),-0.62%

# Molecular target: Calcium/calmodulin-dependent protein kinase type II subunit delta (Homo sapiens) (UniProt Q13557)
# Details: at 1 µM
row,Structure (SMILES),inhibition
1,O=C(Nc1n[nH]c2cc(-c3ccccc3)ccc12)C1CC1,3.53%
2,Cc1ccc(C(=O)NC2CCC2)cc1-c1ccc(C(=O)NCC2CC2)cc1,1.44%
3,O=C(Nc1n[nH]c2cc(-c3cc(F)ccc3F)ccc12)C1CC1,25.3%
4,CNC(=O)c1cncc(/C=C/c2c(C)cccc2C)c1,1.43%
5,O=C(Nc1n[nH]c2nc(-c3ccc(O)cc3)c(Br)cc12)C1CC1,20.1%
6,NS(=O)(=O)c1ccc(N/N=C2\C(=O)Nc3ccc(-c4cnco4)cc32)cc1,16.3%
7,Fc1ccc(-c2ncn(CCCN3CCOCC3)c2-c2ccncc2)cc1,2.85%
8,C[C@@H](Oc1cc(-n2cnc3ccc(OCC4CCN(C)CC4)cc32)sc1C(N)=O)c1ccccc1Cl,38.1%
9,CCc1ccc(Oc2nccc(-c3c(-c4ccc(F)cc4)ncn3C3CCNCC3)n2)cc1,7.05%
10,COc1cccc(/C=N/Nc2ncnc3c2cnn3-c2cccc(OC)c2)c1,6.18%
11,COc1ccc2cc(-c3c(-c4ccncc4)nc(-c4ccc(S(C)(=O)=O)cc4C)n3C)ccc2c1,3.21%
12,CS(=O)(=O)CCNCc1ccc(-c2ccc3ncnc(Nc4ccc(OCc5ccccc5)c(Br)c4)c3c2)o1,3.02%
13,Fc1ccc(-c2ncn(C3CCNCC3)c2-c2ccnc(Oc3ccc(Oc4ccccc4)cc3)n2)cc1,10.3%
14,O=C1Nc2ccc(I)cc2C1=Cc1cc(Br)c(O)c(Br)c1,9.08%
15,COc1cc(Nc2ncc3c(C)nc(-c4cccc(Oc5ccccc5)c4)n3n2)cc(OC)c1OC,3.83%
16,CN1CCN(CCCNc2nc3ccc(Oc4ccc(NC(=O)Nc5cc(C(F)(F)F)ccc5F)cc4)cc3[nH]2)CC1,6.84%
17,COc1cc(Nc2ncc(-c3ccccc3)o2)cc(OC)c1OC,5.55%

row,Structure (SMILES),inhibition
1,COc1ccc(C2=C(N3CCc4ccccc43)C(=O)NC2=O)cc1,7.01%
2,Cc1ccc(C(=O)NC(C)C)cc1-c1ccc(C(=O)NCC2CC2)cc1,-1.11%
3,NC(=O)c1cc(-c2ccc(F)cc2)cc(-c2ccncc2)c1N,3.98%
4,Clc1ccc(CNc2nccc(-c3cnn4ncccc34)n2)cc1,3.21%
5,O=C1Nc2ccccc2/C1=C/Nc1ccc(-n2cncn2)cc1,6.83%
6,Fc1ccc(-c2ncn(C3CCNCC3)c2-c2ccnc(Oc3ccc(F)c(F)c3)n2)cc1,4.38%
7,CN(c1ccc(NC(=O)Nc2c(Cl)cccc2Cl)cc1)c1ccnc(Nc2cccc(CS(C)(=O)=O)c2)n1,-0.38%
8,NC(=O)Cc1ccccc1Oc1nccc(-c2c(-c3ccc(F)cc3)ncn2C2CCNCC2)n1,2.58%
9,CN(C)CCOc1ccc(-c2cc(-c3ccc4c(c3)CCC4=NO)c(-c3ccncc3)o2)cc1,2.18%
10,CN(C)c1ccc2c(c1)/C(=C/Nc1ccc(S(N)(=O)=O)cc1)C(=O)N2,15%
11,COc1cc(C)c(N(C)C(=O)CN(C)C)cc1Nc1nc(Nc2cccc(F)c2C(N)=O)c2cc[nH]c2n1,3.38%
12,O=C(NCC1CC1)c1ccc(-c2cccc(C(=O)NC3CC3)c2)cc1,3.64%
13,COc1cc(N2CCN(C(C)C)CC2)ccc1Nc1nc(Nc2ccc(F)cc2C(=O)NC[C@@H](O)CO)c2cc[nH]c2n1,7.22%
14,NC(=O)c1ccc(Oc2nccc(-c3c(-c4ccc(F)cc4)ncn3C3CCNCC3)n2)cc1,6.79%
15,COc1cc2ncn(-c3cc(OCCc4ccccc4)c(C(N)=O)s3)c2cc1OC,3.66%
16,CCc1cccc(CC)c1/C=C/c1cncc(C(=O)NC)c1,2.2%
17,COc1ccc2cc(-c3c(-c4ccncc4)nc(-c4ccc([S+](C)[O-])cc4C)n3C)ccc2c1 (stereo not drawn),0.45%
